EBNA-1 inhibitor = EBNA-1 DNA-binding inhibitors, primary screen, biochemical, fluorescence polarization; 300,000 tested, 0.34% active; inhibition, % at 14.8 µM; in the data active = inhibition above about 28%
PAD4 FP inh = human PAD4 inhibitors, primary screen, biochemical, fluorescence polarization, 1536-well format; inhibition, % at 6.36 µM; 330,000 tested, 0.41% active; Protein-arginine deiminase type-4 (Homo sapiens), Q9UM07; recombinant PAD4, RCA probe fluorescence polarization;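 active = percent inhibition above a cutoff equal to the mean of all tested compounds plus 3 SD, cut at about 15% in these data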;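 also: 0% = PAD4 with RCA probe and DMSO and 100% = probe without PAD4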
Target sequence (Q9UM07 whole entry, looked up): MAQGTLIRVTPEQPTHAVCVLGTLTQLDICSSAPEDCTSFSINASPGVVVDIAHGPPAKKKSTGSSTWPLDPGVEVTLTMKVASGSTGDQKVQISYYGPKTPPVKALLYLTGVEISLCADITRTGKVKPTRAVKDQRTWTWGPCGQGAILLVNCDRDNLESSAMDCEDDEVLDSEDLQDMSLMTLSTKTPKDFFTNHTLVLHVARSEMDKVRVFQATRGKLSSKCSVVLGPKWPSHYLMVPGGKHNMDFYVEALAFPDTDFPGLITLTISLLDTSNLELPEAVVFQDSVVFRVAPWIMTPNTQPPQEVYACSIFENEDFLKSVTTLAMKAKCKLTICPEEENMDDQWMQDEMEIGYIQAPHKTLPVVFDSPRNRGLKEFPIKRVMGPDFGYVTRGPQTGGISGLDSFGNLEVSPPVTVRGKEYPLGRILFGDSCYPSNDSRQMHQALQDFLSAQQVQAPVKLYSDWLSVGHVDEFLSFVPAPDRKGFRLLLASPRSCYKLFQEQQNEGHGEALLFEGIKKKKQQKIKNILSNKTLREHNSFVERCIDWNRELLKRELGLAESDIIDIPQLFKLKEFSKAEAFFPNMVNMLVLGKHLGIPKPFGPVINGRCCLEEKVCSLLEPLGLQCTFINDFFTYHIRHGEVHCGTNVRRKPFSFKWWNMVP
LYPLA2 inh = LYPLA2 inhibitors, primary screen, counter-screen for PME1 inhibitor project, biochemical, fluorescence polarization, FP-Rh probe ABPP. recombinant LYPLA2. inhibition, % at 5.9 µM. 320,000 tested, 0.38% active. AID 2177, 2009;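 active = inhibition above the screen-wide mean plus 3 SD, limit set per campaign, cut at about 26% in these data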;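 also: 0% = LYPLA2 with DMSO and 100% = wells lacking LYPLA2 enzyme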
ZTA counter = ZTA (EBV) inhibition in EBNA-1 counter-screen; inhibition, % at 11 µM; AID 2234; 320,000 tested, 0.15% active; ZTA-DNA binding, fluorescence polarization; P03206; in the data active = inhibition above about 33%
GSTO1 counter = inhibitors of recombinant GSTO1, primary screen, counter-screen for RBBP9 inhibitor project, biochemical, fluorescence polarization; Glutathione S-transferase omega-1 (Homo sapiens), P78417; activity-based probe fluorescence polarization; inhibition, % at 5.96 µM; 300,000 tested, 1.1% active;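 active = inhibition above the campaign mean inhibition plus 3 SD, cut at about 35% in these data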;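 also: 0% = GSTO1-1 with DMSO and 100% = wells lacking GSTO1-1 enzyme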
LYPLA1 inh = LYPLA1 inhibitors, primary screen, counter-screen for PME1 inhibitor project, biochemical, fluorescence polarization, FP-Rh probe ABPP; recombinant LYPLA1; inhibition, % at 5.9 µM; 320,000 tested, 0.16% active; Acyl-protein thioesterase 1 (Homo sapiens), O75608; AID 2174, 2009;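 active = inhibition above the mean of all tested compounds plus 3 SD, set per campaign, cut at about 14% in these data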;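 also: inhibitors block serine hydrolase probe labeling of LYPLA1 so polarization falls; 0% = enzyme with DMSO and 100% = wells lacking LYPLA1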
LYPLA2 confirm = LYPLA2 inhibitors, retest, confirmation, counter-screen for PME1 inhibitor project, biochemical, fluorescence polarization, FP-Rh probe ABPP; shares compounds with LYPLA2 inh; recombinant LYPLA2; inhibition, % at 5.9 µM; 1,100 tested, 72% active;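 active = mean inhibition across replicates above the hit cutoff set in the primary screen, cut at about 26% in these data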;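 also: blocked labeling of the enzyme by serine hydrolase FP-Rh probe lowers polarization; 0% = enzyme with DMSO and 100% = wells lacking LYPLA2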
LYPLA2 ABPP = LYPLA2 inhibitors in proteome, late-stage follow-up, gel-based competitive ABPP, fluorescence, assay provider. shares compounds with LYPLA2 inh. rhLYPLA2 in mouse brain proteome, gel ABPP FP-Rh. inhibition, % at 20 µM. 150 tested, 30% active. AID 652029, 2013;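 active = inhibition of LYPLA2 enzyme probe labeling above about 50%, limit read from the data; inactive = inhibition below that limit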;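 also: loss of FP-Rh probe labeling of the LYPLA2 gel band measured as band density; 0% = DMSO only control band and 100% = blank gel background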
* hit, by the source's call; · = no result given. This is a sample that favours compounds with a hit; in the whole collection about 1.7% have one here.

SMILES | EBNA-1 inhibitor | PAD4 FP inh | LYPLA2 inh | ZTA counter | GSTO1 counter | LYPLA1 inh | LYPLA2 confirm | others
CCN(C(=O)CSc1nnc(-c2cccs2)n1CC)C1CCS(=O)(=O)C1 (stereo not drawn) | -3.1 | 5.0 | 1.2 | -22.1 | 5.6 | 2.4 | ·
Cc1occc1C(=O)N(Cc1nc(-c2ccccc2)no1)C(C)C | -0.5 | -2.4 | -9.0 | -1.9 | 0.4 | 1.2 | ·
O=C(O/N=C/c1ccc2c(c1)OCO2)c1ccccc1Cl | 9.3 | -3.4 | 26.2* | -11.3 | -1.7 | 3.3 | 14.3
O=C(O/N=C\c1ccc(N2CCOCC2)c([N+](=O)[O-])c1)c1ccccc1Cl | -3.6 | 1.7 | 41.2* | -3.6 | -0.9 | 0.0 | 43.3*
COC(=O)[C@@]1(C)[C@H]2C(=O)N(C)C(=O)[C@H]2[C@H]2CN=C(SC)N21 | · | -3.9 | · | · | · | · | ·
CCOC(=O)CSc1nnc(CSc2nc3sc4c(c3c(=O)[nH]2)CCC4)n1-c1ccccc1 | 9.5 | -2.6 | 57.3* | -4.2 | -40.4 | 6.0 | 51.0*
O=C(Nc1nnc(COc2ccc(Br)cc2)s1)c1ccco1 | -7.3 | -4.0 | -6.4 | -11.1 | -9.9 | -0.7 | ·
CCc1ccc(C(=O)Cn2ncc(Cl)c(Cl)c2=O)cc1 | -6.9 | 6.0 | 31.4* | -6.1 | 21.1 | -4.0 | 35.0*
COc1ccc(/C=C2\SC(=O)N(CC(=O)Nc3cccnc3)C2=O)cc1OC | 1.0 | 8.6 | 35.4* | 25.0 | 2.3 | 0.5 | 26.2*
O=C(NCc1ccco1)c1ccc2[nH]c(=O)c(=O)[nH]c2c1 | 3.2 | -0.4 | 27.9* | 11.6 | -9.6 | 5.6 | -0.4
Cc1ccc(C(C)C)c(OCC#CCN2CCOCC2)c1 | 10.8 | -1.2 | 3.0 | -10.2 | -0.9 | -0.4 | ·
C[C@H]1CN([C@@H](C)CO)C(=O)c2cccc(NC(=O)Nc3ccc(F)cc3)c2O[C@@H]1CN(C)Cc1ccc(C(=O)O)cc1 | · | -2.1 | · | · | · | · | ·
CC(C)C(=O)Nc1ccc(N2CCN(C(=O)c3cccs3)CC2)cc1 | 2.3 | -2.2 | 13.7 | -9.2 | 4.6 | -3.0 | ·
Cc1cc(OC(=O)c2cccc(Br)c2)c([N+](=O)[O-])c(=O)[nH]1 | -5.5 | -1.3 | 1.0 | 5.5 | -2.5 | -0.9 | ·
CCn1c(/C=C/c2c[nH]c3ccccc23)nc2ccccc2c1=O | -10.2 | -0.1 | -4.0 | 0.9 | 7.2 | -2.8 | ·
NC(=NC(=O)c1ccccc1)N1CCN(C(c2ccccc2)c2ccccc2)CC1 | 1.3 | 2.6 | -5.6 | 9.9 | -9.8 | -3.1 | ·
CC(C)CCN1CC(=O)N2Cc3[nH]c4ccccc4c3C[C@H]2C1=O | 1.2 | 2.3 | 60.2* | 5.0 | 3.6 | 2.4 | 55.9* | LYPLA2 ABPP=14.0
CCCN(CC(=O)Nc1ccc(C(N)=O)cc1)CC(=O)Nc1cc(Cl)ccc1Cl | 22.8 | 1.6 | 0.3 | 0.7 | -7.5 | -3.1 | ·
CC(=O)c1cnc2nc(SCc3cccc(C)c3)nn2c1C | 2.2 | -6.4 | 10.2 | 4.3 | -2.1 | -1.5 | ·
O=C(c1ccc(N2CCN(C(=O)c3ccccc3)CC2)cc1)c1cccc(F)c1 | -0.5 | 0.9 | 26.6* | 0.1 | -4.3 | -3.0 | 30.1*
COc1ccccc1C1CC(c2ccc(Cl)cc2Cl)Nc2nc(N)nn21 (stereo not drawn) | -1.7 | 1.8 | 43.5* | 2.4 | 3.0 | -1.0 | 33.7*
CCC(=O)C1CCCN(C(=O)c2ccc3nc(-c4cccc(OC)c4)oc3c2)C1 (stereo not drawn) | -6.3 | -2.0 | 29.0* | 8.0 | -3.6 | 7.5 | 39.9*
CCCCCCC(=O)N1CCCC(c2nc(-c3cccc(OC)c3)no2)C1 (stereo not drawn) | 6.7 | 4.5 | 27.4* | 4.1 | 2.5 | 11.7 | 23.5
COc1cccc(-c2cc(C(=O)N3CCN(Cc4ccc5c(c4)OCO5)CC3)on2)c1 | -12.9 | 5.2 | 30.3* | 0.6 | 8.1 | 0.0 | 28.6*
COCc1ccc(C(=O)N2CCCC(C(=O)c3cc(F)ccc3F)C2)s1 (stereo not drawn) | 9.5 | 3.9 | 11.1 | 3.0 | 9.1 | -1.1 | ·
SMILES | EBNA-1 inhibitor | PAD4 FP inh | LYPLA2 inh | ZTA counter | GSTO1 counter | LYPLA1 inh | LYPLA2 confirm | others
CC1(OC(=O)C2CCCC2)C(=O)C=C2C=C(c3ccsc3)N(C(CO)CO)C=C2C1=O (stereo not drawn) | 2.9 | -10.0 | 1.0 | -2.9 | 9.7 | -3.7 | ·
COc1ccc(Nc2nc3ccccc3n3nnnc23)cc1 | 5.2 | 2.8 | -0.2 | -1.5 | -2.9 | -0.4 | ·
COc1ccc(OC)c(-c2cc(C(=O)Nc3c(C)nn(Cc4ccc(Cl)cc4)c3C)no2)c1 | 2.5 | 0.3 | 44.4* | -3.5 | -11.8 | 11.8 | 86.9* | LYPLA2 ABPP=45.0
COc1cc(OC)cc(-c2c(C#Cc3ccsc3)c3cc(-c4ccc(OC)nc4)ccc3n2C)c1 | · | -1.9 | -11.8 | 20.1 | · | -1.7 | ·
COC(=O)c1ccc(N2CCC(c3cc(-c4ccc(OC)cc4)n[nH]3)CC2)c([N+](=O)[O-])c1 | 10.7 | -0.4 | 26.2* | -0.8 | -22.7 | -11.4 | 25.6
O=C(Cn1cc([N+](=O)[O-])cn1)Nc1ccc(Cn2cc(Br)cn2)cc1 | -8.1 | 3.5 | 56.0* | -14.8 | 0.7 | 3.6 | 56.7* | LYPLA2 ABPP=20.0
O=C(O)c1cccc(N2C(=O)c3ccc(C(=O)c4cccc([N+](=O)[O-])c4)cc3C2=O)c1 | -11.0 | 5.8 | 45.0* | -8.2 | 6.5 | 4.0 | 58.5* | LYPLA2 ABPP=45.0
COc1ccccc1C(=O)C1CCCN(C(=O)c2ccc3c(c2)OCCO3)C1 (stereo not drawn) | 5.8 | 0.0 | 42.6* | 3.5 | 6.9 | 5.8 | 5.3
O=C(CN(c1ccccc1)S(=O)(=O)c1ccc(F)cc1)NC1CCS(=O)(=O)C1 (stereo not drawn) | 6.1 | -3.5 | -0.5 | 1.8 | 7.3 | -3.5 | ·
Oc1ccccc1/C=N/n1c(-c2ccccc2)n[nH]c1=S | -0.4 | -0.3 | -1.2 | 5.8 | 2.3 | 0.4 | ·
O=C(O)c1ccc(-n2nnc3ccccc32)c([N+](=O)[O-])c1 | -1.3 | -0.5 | 5.2 | -2.2 | -1.6 | 0.3 | ·
COc1cccc(CNC(=O)c2cccc(S(=O)(=O)N3CCN(C)CC3)c2)c1 | -5.8 | -2.3 | -1.7 | 9.7 | -0.9 | -5.3 | ·

Assay outcomes (PubChem BioAssay)
